From PubChem BioAssay
Sampled rows, rich in hits. Any-hit rate of the full collection: about 11%.
HEK cytotox – HEK 293 cell cytotoxicity; AID 1345083; Potency, µM (doses to about 115 µM), inactives show at the highest dose activity change, negative = cytotoxicity, most hits filed as inhibitors; 94,000 tested, 6.6% active; HEK 293 viability, ATP luminescence (CellTiter-Glo), 48-72 h; also: nearly all actives have a fitted effect of over 60% in size
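250 HEK 293 cells/well; compound by pintool; incubated 48 or 72 hr at 37 degree Celsius; CellTiter-Glo added, 10 min RT, luminescence imaged.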
Luciferase inh – inhibitors of firefly (Photinus pyralis) luciferase. P08659. purified P. pyralis luciferase, luminescence, biochemical. Potency, µM (titrated, usually from 115 µM), hits mostly inhibitors. 76,000 tested, 2.5% active. AID 1347043; also: nearly all actives have a fitted effect of over 65% in size
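Purified 10nM P. pyralis luciferase with 10uM D-luciferin and 10uM ATP in 50mM Tris acetate pH 7.5, 10mM Mg acetate, 0.01% Tween-20, 0.05% BSA. qHTS titration; luminescence read by CCD imager.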
hNpr1 antagonist – antagonists of human natriuretic peptide receptor Npr1; Potency, µM (highest dose often 46.3 µM), without a hit: top-dose activity change, negative = inhibition, most hits filed as inhibitors; 76,000 tested, 1.6% active; AID 1347048; HEK293 hNpr1 GloSensor cGMP, ANP-stimulated luminescence; calls by dose curve; also: nearly all actives have a fitted effect of over 60% in size
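Compound pre-incubated 30 min at room temperature on GloSensor-loaded HEK293 cells stably carrying hNpr1 and the pGS-40F cGMP biosensor. Stimulation uses hNppA at 0.1 nM final; luminescence is taken at baseline and 20 min post-agonist.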
NIH3T3 tox – cytotoxic compounds in NIH 3T3 cells. NIH 3T3 viability, CellTiter-Glo ATP luminescence, 48-72 h. Potency, µM (titrated, usually from 96.7 µM), for inactives: at the top dose activity change, negative = cytotoxicity, hits mostly inhibitors. 94,000 tested, 4.3% active; also: nearly all actives have a fitted effect of over 55% in size
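Luminescent ATP readout (CellTiter-Glo, 10 min RT) after 48 or 72 hr compound exposure of NIH 3T3 cells seeded at 400 cells/well in 1536-well format; quantitative HTS.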
* hit, by the source's call; i = inactive; ? = inconclusive; . = no result given; [ ] = dose if it differs, or a comment. Unless noted, calls follow the shape of the dose curve; as a rule, active = well fitted curve in the direction sought with a large enough effect; inconclusive = small, poorly fitted or top-dose-only effect, or another doubt; inactive = no such curve, though single readings can be large; an effect the other way counts as inactive or inconclusive. % is scaled to controls: 0 for no effect and ±100 for the full control effect; potency is read from the fitted curve at half-maximal effect.

SMILES	HEK cytotox	Luciferase inh	hNpr1 antagonist	NIH3T3 tox
C#CCNC(=O)C[C@@H]1C[C@@H](C(C)C)[C@H](CNS(=O)(=O)c2cccc(C#N)c2)C=C1C	?	i	-14%[70.6 µM]	?
Cn1cnc(S(=O)(=O)N2CCCC(Cc3noc(-c4ccccc4)n3)C2)c1 (stereo not drawn)	?	35µM*	2%	?
COCCC1(NS(C)(=O)=O)CCN(C(=O)C2(c3ccc(OC)cc3)CC2)CC1	-29%	i	-5%	-18%
Cc1noc(C)c1[S+](=O)([O-])N1CCc2nc(C(C)C)nc(-c3ccc(Cl)cc3)c2C1	?	i	-23%	-21%
CCOc1cccc(CNC(=O)CCC2CCCN(S(=O)(=O)c3ccc(C)cc3)C2)c1 (stereo not drawn)	?	i	0%	?
COc1ccc(CN2CCCn3nc(C)c(-c4ccnn4C(C)C)c32)cc1O	-11%[172 µM]	i	1%[70.6 µM]	?
COc1ccc(-c2noc([C@@H]3C[C@@H](O)CN3Cc3ccc(CO)o3)n2)cc1	-21%[172 µM]	?	?	-27%[174 µM]
CC(C)Cn1c(=O)c(C(=O)N2CCN(C(=O)Nc3ccccc3)CC2)nc2cccnc21	i	.	.	-17%
O=C(Nc1ccc2c(N3CCOCC3)ncnc2c1)c1ccc(F)c(Cl)c1	?	i	-1%	35µM*
CCN1c2cc(C(=O)Nc3ccc(F)c(F)c3)ccc2C(=O)N2CCCCCC21 (stereo not drawn)	?	i	-17%	?
COc1ccc(CN2CCOc3nc(-c4cccc(C#N)c4)ncc3C2=O)cc1	100µM*	i	-26%[70.6 µM]	?
COc1cc2c(cc1OC)C(CNC(=O)c1ccc(C)cc1)N(C(=O)NC(C)C)CC2 (stereo not drawn)	40µM*	i	-1%	-3%
Cc1occc1C(=O)N1CCC2(CC1)CC(c1ccccc1)CN(C)C2 (stereo not drawn)	-4%	i	1%	-4%
COc1ccc(-c2cc(N3CCCC(NC(=O)c4ccccc4)C3)n[nH]2)cc1 (stereo not drawn)	?	22µM*	-16%	?
CN(C)CCNC(=O)c1ccnc(-c2nnc3ccc(Nc4ccccc4)nn23)c1	?	i	0%[70.6 µM]	i
CN1CCC(N2C[C@@H]3C[C@H]2C(=O)N(Cc2ccc(OC(F)(F)F)cc2)c2ccccc2O3)CC1	?	i	-3%	40µM*
Cc1cc(Cn2cc3c4c(cccc42)[C@H](CC(C)C)N[C@H](C(=O)NCc2ccc(C)o2)C3)no1	32µM*	i	-2%	?
Cc1cc(C(=O)N2CCCCC2c2nc(CCOCC3CCOCC3)no2)nn1C (stereo not drawn)	-18%	.	.	-11%
O=C(NCc1cccc(F)c1)C1CCCCN1Cc1ccc(-c2ccsc2)cc1 (stereo not drawn)	40µM*	.	.	28µM*
CCCN1CCC2(CCN(C(=O)OC)CC2)Oc2ccccc21	100µM*	i	0%[70.6 µM]	?
CN(Cc1ccccc1C(F)(F)F)C(=O)c1cccc(Cl)c1	89µM*	i	0%[70.6 µM]	?
O=C(NCc1cccc(Cl)c1)c1ccc2nnc(C3CCCC3)n2c1	?	.	.	40µM*
Cc1nccn1CCNC(=O)CCC[C@@H]1[C@H]2CCCN3CCC[C@@H](CN1Cc1ccccc1)[C@@H]23	0%	i	1%	-18%
O=C(NC1CCCC1)c1cc(-c2cccc(C(F)(F)F)c2)c2nncn2n1	1%	.	.	-17%
CNC(=O)c1cc(C)nc2onc(C3CCCN3[S+](=O)([O-])c3ccccc3)c12 (stereo not drawn)	-9%	.	.	-10%
SMILES	HEK cytotox	Luciferase inh	hNpr1 antagonist	NIH3T3 tox
O=C(NCc1ccc2c(c1)OCO2)c1nc(-c2ccc(Cl)cc2)c2cnccn12	-26%	25µM*	7%	-25%
O=C(c1ccc(F)cc1)N1CCc2nc(C3CC3)nc(-c3ccc(Cl)cc3)c2C1	?	i	7%	?
Cc1noc(C)c1[S+](=O)([O-])NCCNC(=O)c1ccc(-c2cccc(C(F)(F)F)c2)cc1	?	.	.	35µM*
Cn1ncc2c(C(=O)Nc3cccnc3)cc(-c3cccc(C(F)(F)F)c3)nc21	4%	.	.	-11%
O=C(Cc1ccccc1)N1CCCCC1c1nc(CCOCC2CCOCC2)no1 (stereo not drawn)	-29%	i	-10%	-37%
COc1ccccc1-c1cccc(CN2CCC(NC(=O)Nc3ccccc3)CC2)c1	22µM*	.	.	18µM*
CSc1cccc(NC(=O)C2CCN(C(=O)c3ncn4c3COC(c3ccc(F)cc3)C4)CC2)c1 (stereo not drawn)	-29%	?	?	-9%
COc1cc2c(cc1OC)C(CNC(=O)c1ccc(C)cc1)N(C(=O)Nc1ccccc1F)CC2 (stereo not drawn)	?	i	-1%	-9%
Fc1cccc(-c2cnc(Nc3cccnc3)c3c2CCO3)c1	?	i	5%[70.6 µM]	?
CC(C)c1ccc(CN2CCCC3(CCN(c4ncccc4C(N)=O)C3)C2)cc1 (stereo not drawn)	40µM*	i	-7%	?
CC1=C[C@@H](CNC(=O)COc2ccccc2)[C@H](C(C)C)C[C@H]1CC(=O)NCCN1CCOCC1	-18%	i	-2%	-20%
